The target in experiment [1] is Myc proto-oncogene protein (Homo sapiens) (UniProt P01106). The experiment can be described thus: ATG_Myc_CIS: Attagene CIS-FACTORIAL HepG2 Assay for human Myelocytomatosis (Myc) Proto-Oncogene Transcription Factor (AID 2282990). Particulars: HepG2, Attagene cis-reporter transcription factor activity; actives raise or lower the signal. Put shortly:
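Multiplexed cis-reporter transcription in HepG2 cells after 24 h chemical treatment. Reporter mRNA measured by RT-PCR and capillary electrophoresis fluorescence; activity fitted bidirectionally against DMSO control.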

Experiment [2] in a line: ATG_NRF2_ARE_CIS: Attagene CIS-FACTORIAL HepG2 Assay for human Nuclear Factor Erythroid 2 Related Factor 2 (NFR2) response to Antioxidant Response Elements (ARE) (AID 2282992). The settings on record: HepG2 Attagene ARE/NRF2 reporter, transcription factor activity; actives raise or lower the signal. Put shortly: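 Endogenous transcription factor activity in human liver HepG2 cells is tracked via a cis-element-driven reporter within a multiplexed set. mRNA induction is read by RT-PCR and capillary electrophoresis after 24 h, with DMSO as baseline.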

A short description of experiment [3]: ATG_Oct_MLP_CIS: Attagene CIS-FACTORIAL HepG2 Assay for human Octamer-Binding Transcription Factor (Oct) (AID 2282993). Particulars: HepG2 Attagene cis-factorial Oct reporter, mRNA; actives raise or lower the signal. Put shortly:
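HepG2 cells transiently transfected with cis-promoter-driven multiplexed reporter transcription units, dosed for 24 h. Reporter mRNA quantified by RT-PCR, fluorescent labelling, HpaI digestion and capillary electrophoresis; bidirectional fits versus DMSO baseline.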

For experiment [4], the target named is Cellular tumor antigen p53 (Homo sapiens) (UniProt P04637). As to the kind of experiment: ATG_p53_CIS: Attagene CIS-FACTORIAL HepG2 Assay for human p53 Transcription Factor (AID 2282994). Particulars: HepG2 p53 cis-element reporter, Attagene mRNA; actives raise or lower the signal. Put shortly: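 Steps: transfect HepG2 with multiplexed cis reporter constructs; dose chemicals 24 h; extract RNA, reverse-transcribe, PCR-amplify reporter sequences; FAM-label, HpaI-digest, resolve fragments by CE. Activity fitted both directions relative to DMSO.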

Experiment [5] in a line: BSK_3C_TissueFactor: BioMAP Diversity Plus: 3C Assay for Tissue Factor Biomarker Activity (AID 2282997). The settings on record: BioMAP 3C HUVEC, tissue factor biomarker readout; actives raise or lower the signal. Put shortly:
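Tissue factor on primary human umbilical vein endothelium was read by ELISA 24 h after dosing, gain or loss relative to DMSO. Cytotoxicity ran alongside via SRB (0.1%, TCA-fixed, 560 nm).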

Experiment [6] can be described thus: BSK_3C_VCAM1: BioMAP Diversity Plus: 3C Assay for Vascular cell adhesion molecule 1 (VCAM1) Biomarker Activity (AID 2282999). The settings on record: BioMAP 3C HUVEC, VCAM1 ELISA, cytokine-stimulated; actives raise or lower the signal. Put shortly: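 Vascular primary endothelium (human umbilical vein) was exposed to chemicals and assayed 24 h later. VCAM-1 levels came from ELISA, with DMSO serving as baseline for bidirectional fitting.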

The nature of experiment [7]: BSK_4H_Eotaxin3: BioMAP Diversity Plus: 4H Assay for Eotaxin 3 Biomarker Activity (AID 2283000).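 As to outcome: CCL26 protein level quantified by ELISA in parallel with SRB cytotoxicity check.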 Particulars: primary human endothelial cells (HUVEC); actives raise or lower the signal. Put shortly:
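Human umbilical vein endothelial cells (BSK_4H system) dosed with test chemical; Eotaxin-3 (CCL26) measured by ELISA 24 h after dosing. Bidirectional curve fitting relative to DMSO negative control as baseline.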

Experiment [8] addresses human Peroxisome Proliferator-activated Receptor alpha (PPARa), PPARA (gene 5465) (UniProt Q07869). As to the kind of experiment: ATG_PPARa_TRANS: Attagene TRANS-FACTORIAL HepG2 Assay for human Peroxisome Proliferator-activated Receptor alpha (PPARa) (AID 2283001; active = hit-call score of the fitted dose curve at least 0.9, where 1 is the maximum;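 as to AC50: potency for gain of reporter signal over DMSO so agonist or activator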). The essentials:
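Cells (HepG2) are transfected with multiple reporter transcription units, exposed to chemical for 24 h, then total RNA is reverse-transcribed and amplified. Labelled products are quantified by capillary electrophoresis; induction is referenced to DMSO.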

The nature of experiment [9]: BSK_3C_uPAR: BioMAP Diversity Plus: 3C Assay for Urokinase-type plasminogen activator receptor (uPAR) Biomarker Activity (AID 2282998). The settings on record: BioMAP 3C HUVEC, uPAR biomarker ELISA; actives raise or lower the signal. Put shortly: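 Human umbilical vein endothelial primary cells were exposed to test chemical for 24 h. Cell-surface uPAR was then quantified by ELISA, and responses were fitted bidirectionally against DMSO as negative control and baseline.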
In general terms: An ELISA detects its analyte on a solid surface through an enzyme-linked reagent.

A short description of experiment [10]: ATG_NF_kB_CIS: Attagene CIS-FACTORIAL HepG2 Assay for human Nuclear Factor Kappa B (NF-kB) (AID 2282991). The settings on record: HepG2 Attagene cis-factorial NF-kB reporter mRNA; actives raise or lower the signal. Put shortly:
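HepG2, transient multi-reporter transfection, cis promoter elements (endogenous TFs). 24 h exposure. Total RNA → RT → PCR → 6-FAM label → HpaI → CE. Gain/loss vs DMSO.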

Inconclusive results are not listed. Active and inactive are the calls of the source. The calls were made as follows, unless noted: active = hit-call score of the fitted dose curve at least 0.9, where 1 is the maximum; inactive = score below 0.9.

Results on 25 compounds are retold here after PubChem BioAssay (EPA / NIEHS).

Chain of Myc proto-oncogene protein (Homo sapiens) (P01106 whole entry, looked up): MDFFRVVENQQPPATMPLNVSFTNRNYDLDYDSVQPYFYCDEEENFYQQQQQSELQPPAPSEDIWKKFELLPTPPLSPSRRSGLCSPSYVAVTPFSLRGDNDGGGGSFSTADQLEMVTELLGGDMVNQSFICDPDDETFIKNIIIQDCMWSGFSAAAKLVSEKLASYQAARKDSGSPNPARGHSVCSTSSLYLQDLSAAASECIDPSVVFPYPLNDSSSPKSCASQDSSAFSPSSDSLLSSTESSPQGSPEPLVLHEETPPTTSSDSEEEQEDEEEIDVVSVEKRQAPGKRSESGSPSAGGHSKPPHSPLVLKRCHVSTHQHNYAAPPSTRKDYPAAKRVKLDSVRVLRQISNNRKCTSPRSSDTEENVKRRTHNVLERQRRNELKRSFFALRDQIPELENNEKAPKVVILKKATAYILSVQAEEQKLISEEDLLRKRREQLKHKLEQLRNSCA
Chain of Cellular tumor antigen p53 (Homo sapiens) (P04637 whole entry, looked up, the tested form may be a part): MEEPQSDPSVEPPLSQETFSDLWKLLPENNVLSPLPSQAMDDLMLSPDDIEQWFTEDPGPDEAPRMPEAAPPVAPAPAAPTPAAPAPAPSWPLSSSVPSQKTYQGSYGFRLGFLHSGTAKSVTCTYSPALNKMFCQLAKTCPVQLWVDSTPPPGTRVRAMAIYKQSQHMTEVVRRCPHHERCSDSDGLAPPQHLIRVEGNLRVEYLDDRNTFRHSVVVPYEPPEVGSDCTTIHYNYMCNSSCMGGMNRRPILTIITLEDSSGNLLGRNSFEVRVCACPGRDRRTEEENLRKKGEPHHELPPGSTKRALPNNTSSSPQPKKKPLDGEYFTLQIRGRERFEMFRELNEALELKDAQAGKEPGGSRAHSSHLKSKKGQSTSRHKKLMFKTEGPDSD
Chain of human Peroxisome Proliferator-activated Receptor alpha (PPARa), PPARA (gene 5465) (Q07869 whole entry, looked up): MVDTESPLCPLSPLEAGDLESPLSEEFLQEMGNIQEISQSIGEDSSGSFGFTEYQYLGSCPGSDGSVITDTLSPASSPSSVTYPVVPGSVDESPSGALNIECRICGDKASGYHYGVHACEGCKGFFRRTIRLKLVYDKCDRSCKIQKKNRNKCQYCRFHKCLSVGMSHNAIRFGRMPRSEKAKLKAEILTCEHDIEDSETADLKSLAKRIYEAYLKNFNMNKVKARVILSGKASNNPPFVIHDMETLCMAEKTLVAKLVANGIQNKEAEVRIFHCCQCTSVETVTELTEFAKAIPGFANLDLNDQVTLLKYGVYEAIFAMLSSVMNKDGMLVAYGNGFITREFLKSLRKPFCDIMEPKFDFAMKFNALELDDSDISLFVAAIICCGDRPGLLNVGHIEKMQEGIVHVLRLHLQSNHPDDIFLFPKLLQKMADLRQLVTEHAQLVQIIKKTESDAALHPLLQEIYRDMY

`Cc1cc(NC(=O)C(=O)O)cc(C)c1Oc1ccc(O)c2c1CCC2`: the compound was called inactive in [1], in experiment [2], in experiment [3], in experiment [4], in experiment [5] and in experiment [6]. The result in [7] and in experiment [8] was inactive.

Consider `Cc1c(C(=O)O)c(O)cc2c1C(=O)c1c(O)c([C@@H]3O[C@H](CO)[C@@H](O)[C@H](O)[C@H]3O)c(O)c(O)c1C2=O`, for which the compound was classed as inactive in [1], in [2], in [4], in [5], in experiment [9] and in [6]. Also, the outcome in experiment [7] and in experiment [8] was inactive.

A word on the AC50: it is the concentration giving half of the maximal activity seen. Regarding `COc1ccc(S(=O)(=O)N2C(=O)[C@@](c3ccccc3OC)(N3C[C@H](O)C[C@H]3C(=O)N(C)C)c3cc(Cl)ccc32)c(OC)c1`, the compound was called inactive in experiment [1], in [2], in [5] and in experiment [7]. Besides, the AC50 in experiment [3] was 38 µM (active); in experiment [4], 49.7 µM (active); in [6], 28.8 µM (active).

With `CCCCCCCCCCCC(=O)OC`, the result in [1], in experiment [10], in experiment [2], in experiment [4], in experiment [5] and in experiment [6] was inactive. Further, the result in experiment [7] and in experiment [8] was inactive.

On to `Cc1ccccc1Cl`, for which the compound was classed as inactive in experiment [1], in [2], in [3], in experiment [4], in [5] and in experiment [9]. Also, the result in experiment [6] and in experiment [7] was inactive.

Take `COc1ccc(C)cc1N`: the compound was called inactive in experiment [1], in experiment [10], in experiment [2], in experiment [4], in experiment [5] and in experiment [6]. The result in experiment [7] and in [8] was inactive.

Regarding `FC(F)(F)C(F)(F)C(F)(F)C(F)(F)C(F)(F)C(F)(F)CCI`, the outcome in [1], in [2], in [3], in experiment [4], in experiment [5] and in experiment [6] was inactive. Also, the result in experiment [7] and in [8] was inactive.

For the compound `COc1cc(S(=O)(=O)O)c(C)cc1N=Nc1c(O)ccc2cc(S(=O)(=O)O)ccc12`, the compound was called inactive in experiment [1], in experiment [2], in [4], in experiment [5], in [6] and in experiment [7].

As to `CC=Cc1ccc(O)c(OC)c1`, the outcome in experiment [1], in experiment [3], in experiment [4], in [5], in experiment [6] and in experiment [7] was inactive. For the same compound, in experiment [8], the outcome was inactive. In experiment [2], the AC50 was 16.2 µM (active).

On to `CCOc1ccc2c(c1)C(C)=CC(C)(C)N2`, for which the call in [1], in experiment [4], in [5], in experiment [9], in experiment [6] and in experiment [7] was inactive. Further, in experiment [8], the outcome was inactive. For the same compound, the AC50 in experiment [2] was 27.1 µM (active); in experiment [3], 142 µM (active).

As to `COc1cc(/C=C/C(=O)CC(=O)/C=C/c2ccc(O)c(OC)c2)ccc1O`, the call in [1] and in [8] was inactive. The figures for the AC50 in experiment [10], in experiment [2] and in experiment [4] were 33.4 µM (active), 8.71 µM (active) and 50.2 µM (active), respectively.

Regarding `O=C(O)Cc1ccccc1Nc1c(Cl)cccc1Cl`, the compound was called inactive in experiment [1], in experiment [2], in experiment [4], in [5], in [6] and in experiment [7]. Also, the result in [8] was inactive.

Take `CCCCc1ccc2c(n1)[C@@H](c1ccc(OC)cc1C[C@H](C)C(=O)O)[C@H](C(=O)O)[C@H]2c1ccc2c(c1)OCO2`: the compound was called inactive in [1], in experiment [2], in experiment [3], in experiment [4], in [5] and in experiment [6]. The result in experiment [7] and in [8] was inactive.

On to `CCCCCCCCCCCCCO`, for which the result in [1] and in experiment [4] was inactive. Further, the AC50 in experiment [2] is 57.4 µM (active); in experiment [5], 33.1 µM (active); in experiment [9] it was 33.7 µM (active); in [6], 35.6 µM (active); in [7], 38.8 µM (active); in experiment [8] it was 24.3 µM (active).

In the case of `OC[C@@H](O)[C@@H](O)[C@H](O)[C@H](O)CO`, the outcome in experiment [1], in experiment [10], in [2], in experiment [4], in experiment [5] and in [6] was inactive. Also, the result in [7] and in experiment [8] was inactive.

As to `NCCO`, the result in [1], in experiment [2], in experiment [3], in experiment [4], in [5] and in experiment [6] was inactive. Moreover, the result in experiment [7] was inactive.

Take `COCCOC[C@H](CC1(C(=O)NC2CCC(C(=O)O)CC2)CCCC1)C(=O)Oc1ccc2c(c1)CCC2` (some centres undefined): the compound was classed as inactive in [1], in [2], in experiment [3], in experiment [4], in experiment [5] and in experiment [9]. The outcome in experiment [6], in [7] and in experiment [8] was inactive.

As to `CCCCCCCCCCCCCCCC`, the call in [1], in experiment [2], in [3], in experiment [4], in experiment [5] and in experiment [9] was inactive. Moreover, the outcome in experiment [6], in experiment [7] and in experiment [8] was inactive.

Consider `CCOC(=O)CCC(=O)OCC`, for which the compound was classed as inactive in [1], in [2], in [4], in experiment [5], in experiment [6] and in [7].

On to `CC(=O)OCCOCCOCCOC(C)=O`, for which the compound was called inactive in experiment [1], in [2], in [3], in [4], in experiment [5] and in experiment [9]. In addition, the result in experiment [6] and in experiment [7] was inactive.

Consider `C=CCc1ccc(O)c(OC)c1`, for which the call in [1], in experiment [3], in experiment [4], in [5], in experiment [6] and in experiment [7] was inactive. In addition, the call in experiment [8] was inactive. For the same compound, the AC50 in experiment [2] was 27 µM (active).

For the compound `CC(=O)OC/C=C(\C)CCC=C(C)C`, the result in experiment [1], in experiment [2], in experiment [4], in experiment [5], in experiment [9] and in experiment [6] was inactive. Also, in experiment [7], the outcome was inactive.

For the compound `NS(=O)(=O)c1cc2c(cc1Cl)NCNS2(=O)=O`, the outcome in [1], in experiment [2], in experiment [4], in experiment [5], in experiment [9] and in [6] was inactive. Also, the result in experiment [7] was inactive.

In the case of `Cc1ccc(Cl)cc1`, the compound was called inactive in [1], in [2], in experiment [4], in [5], in experiment [6] and in [7].

As to `CCCc1cc(=O)[nH]c(=S)[nH]1`, the outcome in experiment [1], in experiment [2], in experiment [3], in experiment [4], in experiment [5] and in experiment [9] was inactive. Besides, the result in experiment [6] was inactive. The AC50 in [7] was 0.666 µM (active).
